Outcome data for 109 compounds are collected here from PubChem BioAssay AID1117361 (Southern Research Institute, 2015).

In all, about 3,600 compounds went through this assay and about 900 (25%) were called active. No rule for the calls is given here. The list is a sample of the results. A call without a number means that no potency is given here. Potency and affinity values are given separately.

This assay deals with Protein Tat (Human immunodeficiency virus type 1 group M subtype B (isolate HXB2)) (UniProt P04608). Kind of assay: inhibitors of Tat binding to TAR RNA, dose response, counter-screen for Vif-APOBEC3G degradation inhibitor project, biochemical, fluorescence polarization, FAM-labeled TAR RNA (AID 1117361). To be noted: outcome: dose series up to 100 µM unless noted; series mostly up to 100 µM. In general terms: A counterscreen serves to expose hits that act by an unwanted route or on another target.
Consider `Cc1c(CN2CCC(CO)(Cc3cccc(C(F)(F)F)c3)CC2)c2ccccc2n1C`, for which the call was inactive.

As for `CCOc1ccc(-n2cnnn2)cc1S(=O)(=O)NCCc1ccc(OC)c(OC)c1`, the result was inactive.

For `O=C(CSc1nccc(=O)[nH]1)Nc1ccc2c(c1)OCCO2`, the outcome was inactive. Then `Cc1nc(NC(=O)CN2CCOCC2)sc1-c1ccccc1`, with “inactive”; and `C=CCn1c(N2CCCCCC2)nc2c1c(=O)[nH]c(=O)n2C`, with “inactive”; and `Cc1ccc2[nH]c(=O)c(C3C(C#N)=C(N)Oc4c3ccc3cccnc43)cc2c1` (centres undefined), with “inactive”. In the case of `CC(=O)OC(C)C1C2=C(C(=O)CC1(C)O)C(=O)c1c(ccc(-c3ccc4c(c3O)C(=O)C3=C(C4=O)C(C(C)OC(C)=O)C(C)(O)CC3=O)c1O)C2=O` (centres undefined), the outcome was inactive. As for `CCNC(=O)C1CC(=O)N(Cc2ccc(F)cc2)C(=Nc2ccc(OC)cc2)S1` (centres undefined), the entry is “inactive”; as for `CCc1ccc(N/C(SCc2cccc(F)c2)=C(/C#N)C(=O)NCc2ccco2)cc1`, “inactive”; as for `N#C/C(C(=O)N1CCOCC1)=C1/SC(Cc2ccccc2)C(=O)N1c1ccccc1` (centres undefined), “inactive”. Then `CCOc1ccc2[nH]c(=O)c(CN(Cc3nnnn3Cc3ccco3)C3CCCCC3)cc2c1`, with “inactive”. Then `Cc1ccc2nsnc2c1S(=O)(=O)N(Cc1ccco1)Cc1cc2cccc(C)c2[nH]c1=O`, with “inactive”. Consider `CCN(Cc1ccccc1)Cc1nnnn1Cc1ccccc1`, for which the result was inactive.

As to `Cc1ccc2[nH]c(=O)c(CN(Cc3cccs3)Cc3nnnn3Cc3ccccc3)cc2c1`, the outcome was inactive. As for `Cc1ccc(-n2ncc(C#N)c2/N=C/N2CCCCCC2)cc1`, the entry is “inactive”; as for `O=C1OCCC1Sc1nc2ccccc2n1Cc1ccccc1` (centres undefined), “inactive”.

Turning to `Cn1c(=O)oc2cc(S(=O)(=O)Nc3cccc(C(=O)O)c3)ccc21`, the result was inactive. Then `CCOC(=O)c1ccc(NS(=O)(=O)c2ccc3oc(=O)[nH]c3c2)cc1`, with “inactive”; and `COC(=O)c1sc(NC(=O)c2ccc(Cn3cc(Cl)cn3)o2)c(C#N)c1C`, with “inactive”; and `CCOc1ccc(/C=C2\SC(=S)N(CCC(=O)O)C2=O)cc1`, with “inactive”. As for `Cc1ccc(OCCSc2nnc(-c3ccncc3)n2C)cc1`, the entry is “inactive”; as for `CC(Oc1cccc2cccnc12)C(=O)N/N=C/c1ccc2c(c1)OCO2` (centres undefined), “inactive”. Then `COc1cc(NC(=O)c2noc3c2CCC3)c(OC)cc1Cl`, with “inactive”. On to `O=C(c1cccs1)N1CCN(C/C=C/c2ccccc2)CC1`, for which the result was inactive.

For `c1ccc2c(c1)NCC1CCCN21` (centres undefined), the compound was called inactive. For `COc1ccccc1NC(=O)c1oc2ccc(C)cc2c1C`, the outcome was inactive. Then `Cc1nnc(-c2cnn(-c3ccccc3)c2N)n1Cc1cccc(C(F)(F)F)c1`, with “inactive”; and `O=C(Nc1ccccc1C(=O)NCC1CCCO1)c1ccccc1` (centres undefined), with “inactive”. Then `CCOC(=O)N1CCC(NC(=O)c2cc3c(C)nc4ccccc4c3o2)CC1`, with “inactive”; and `CCNC(=S)Nc1cccc(S(=O)(=O)NC2=NCCC2)c1`, with “inactive”. As for `CC(C)Oc1ccc(-c2cc(C(=O)NCCN3CCOCC3)c3ccccc3n2)cc1`, the entry is “inactive”; as for `O=C(NCC1CCCO1)c1cc2ccccc2oc1=O` (centres undefined), “inactive”. As to `O=[N+]([O-])c1ccc(Cl)c(S(=O)(=O)Nc2cccc(S(=O)(=O)NC3=NCCC3)c2)c1`, the compound was classed as inactive. As for `CCOC(=O)N1CCC(NC(=O)c2cc(C(=O)NCc3cccc(Cl)c3)ccc2CO)CC1`, the entry is “inactive”; as for `Cc1ccc2cccc(S(=O)(=O)N3CCN(c4ccccc4F)CC3)c2n1`, “inactive”. As for `S=C(N/N=C/c1cccs1)NC1CC2CCC1C2` (centres undefined), the entry is “inactive”.

Turning to `CC1=C(C(=O)OC(C)C)C(c2ccc(Br)s2)NC(=O)N1C` (centres undefined), the result was inactive. As for `COC(=O)Nc1ccc(C)c2nsnc12`, the entry is “inactive”; as for `COc1ccccc1Cn1c(-c2ccccc2OC)nc2ccccc21`, “inactive”; as for `CCOc1ccc2nc(SCC(=O)c3cccs3)sc2c1`, “inactive”. As for `O=C(Nc1cnn(Cc2ccc(Cl)c(Cl)c2)c1)c1nc2ncccn2n1`, the entry is “inactive”; as for `CCOC(=O)C1CCN(S(=O)(=O)c2cccc(-c3cn4cccnc4n3)c2)CC1`, “inactive”; as for `CCN(CC)S(=O)(=O)c1ccc(/C=C/C(=O)Nc2ccc(N3CCOCC3)cc2)cc1`, “inactive”.

`O=C1CC(N2CCOCC2)C(=O)N1c1ccc(Cl)cc1` (centres undefined): the call was inactive. As for `CC(Sc1nnc(C2CC2)n1C)C(=O)Nc1ccc(N2CCOCC2)cc1` (centres undefined), the entry is “inactive”. As for `Cn1c(-c2ccccc2)cnc1SCC(N)=O`, the entry is “inactive”; as for `COc1nc(N(c2ccccc2)c2ccccc2)nc(-n2ccnc2)n1`, “inactive”. On to `C(=N\n1cnnc1)/c1ccc2ncccc2c1`, for which the result was inactive.

Consider `CC(C)OC(=O)CSc1nnc(-c2ccccn2)n1-c1ccccc1`, for which the call was inactive. Then `C/C(CC1CC2=C(CC1(C)C)C(C)(C)CCC2)=N\NC(N)=S` (centres undefined), with “inactive”; and `Cc1ccc(NC(=S)NNc2ncc(C(F)(F)F)cc2Cl)cc1`, with “inactive”. Then `Cc1nc(NC(=O)COC(=O)CCS(=O)(=O)c2ccccc2Cl)c(Cl)cc1Cl`, with “inactive”. Then `O=c1c2cnn(-c3ccccc3Cl)c2ncn1Cc1cccnc1`, with “inactive”. Take `CC1=CC(C)C2C(=O)N(CCCN(C)C)C(=O)C2C1` (centres undefined): the result was inactive.

Turning to `COc1ccc(Nc2nc(N)nc(CSC(=S)N3CCN(c4ccccc4)CC3)n2)cc1`, the compound was called inactive. For the compound `Cc1nc(C)c(C(=O)OCC(=O)Nc2ccc(C)c(C)c2)s1`, the outcome was inactive.

As to `O=C(N/N=C/C1CC=CCC1)c1ccccc1O` (centres undefined), the result was inactive. Regarding `CCc1cccc(CC)c1-n1c(SCC(=O)N2CCCc3ccccc32)nc(O)cc1=O`, the call was inactive.

As for `Cc1onc(-c2ccccc2)c1C(=O)N1CCCc2ccccc21`, the compound was classed as inactive.

`O=C(Cn1ncc2c(=O)oc3ccccc3c21)N1CCCc2ccccc21`: the call was inactive. Then `O=C(Cn1cc2c(n1)CCCC2)N1CCCc2ccccc21`, with “inactive”.

On to `Cc1nnc(SCC(=O)NCc2cccs2)[nH]c1=O`, for which the compound was called inactive. With `COc1ccc(C(CNCC(=O)Nc2ccccc2F)N(C)C)cc1` (centres undefined), the compound was classed as inactive. Then `O=[N+]([O-])/C(C(Cl)=C(Cl)Cl)=C(/NC1CC1)Sc1ccccc1`, with “inactive”; and `O=C1CCCN1c1ccc(S(=O)(=O)N2CCC(c3ccccc3)CC2)cc1`, with “inactive”; and `N#C/C(=C/c1cc(Br)cs1)C(=O)NCC1CCCO1` (centres undefined), with “inactive”.

With `O=C(COc1ccc(Cl)cc1)N1CCN(S(=O)(=O)c2ccc(Cl)cc2)CC1`, the compound was classed as inactive. As for `Cc1ccc(Cl)cc1N1CCN(C(=O)Cc2cn(C)c3ccccc23)CC1`, the entry is “inactive”. As for `CC(C)Cn1nc(NC(=O)C(C)(C)C)c2cc3ccccc3nc21`, the entry is “inactive”; as for `Cc1ccc(C(=O)NNS(=O)(=O)c2ccc(F)cc2)cc1`, “inactive”; as for `O=C(CN1CCN(c2ccccc2O)CC1)Nc1ccc2c(c1)CCC2`, “inactive”. Then `O=[N+]([O-])c1ccc(NCCCNS(=O)(=O)c2ccc(Cl)cc2)c(Cl)c1`, with “inactive”; and `COc1cc([N+](=O)[O-])c(N2CCOCC2)c([N+](=O)[O-])c1OC`, with “inactive”; and `O=S(=O)(NCC1CCCO1)c1cc(Br)c(Br)s1` (centres undefined), with “inactive”. As for `CCCOC(=O)/C(C(N)=NCc1ccccc1)=C(\O)OCCC`, the compound was classed as inactive. As for `O=C1CCCC2=C1C(c1cccs1)n1ncnc1N2` (centres undefined), the entry is “inactive”; as for `Cc1cc(C)n2nc(SCC(=O)Nc3ccc(F)cc3)nc2n1`, “inactive”; as for `Cc1nnc(NCCc2ccccc2)n(N)c1=O`, “inactive”.

Regarding `O=C(NCC(c1ccco1)N1CCCC1)c1cccc(S(=O)(=O)N2CCCCC2)c1` (centres undefined), the compound was called inactive. For the compound `O=C(CCOc1ccccc1)NCC(c1ccco1)N1CCCCC1` (centres undefined), the compound was classed as inactive. As for `Nc1nc(Nc2ccccc2)sc1C(=O)c1ccccc1`, the entry is “inactive”. Then `COCCN(Cc1cc2ccccc2[nH]c1=O)C(=O)c1ccccc1OC`, with “inactive”; and `CCc1ccc2c(c1)cc(C)c1nnc(SCC(=O)Nc3cc(OC)c(OC)cc3C(=O)O)n12`, with “inactive”.

As for `C=CCOc1ccc(Br)cc1/C=N/O`, the compound was called inactive. As for `Cc1cccc(C)c1NC(=O)CS(=O)CC(=O)NC1CCN(Cc2ccccc2)CC1` (centres undefined), the entry is “inactive [at 50 µM]”.

For `CCOC(=O)c1ccc(-n2ncc(C(=O)OCC)c2N)cc1`, the compound was called inactive. `CCOC(=O)CC(=O)CSc1ncc(C(=O)OCC)c(N)n1`: the outcome was inactive. Then `COc1ccc2cc(C3(C)NC(=O)N(CC(=O)Nc4c(C)n(C)n(-c5ccccc5)c4=O)C3=O)ccc2c1` (centres undefined), with “inactive”. Then `O=S(=O)(/C=C/c1ccccc1)N1CCN(c2ccc(F)cc2)CC1`, with “inactive”. Then `CC(=O)Nc1cccc(C(=O)NC(C)c2ccc(S(N)(=O)=O)cc2)c1` (centres undefined), with “inactive”; and `CCCN(CCC)CCCNc1ccc2nnc(-c3ccc(F)cc3)n2n1`, with “inactive”; and `CCOC(=O)C1CCN(C(=O)C2CCN(S(=O)(=O)c3cc(Cl)ccc3Cl)CC2)CC1`, with “inactive”. Take `CCOC(=O)C1CCN(C(=O)c2ccc(OC)cc2OC)CC1`: the call was inactive. In the case of `CCOC(=O)c1ccc(N2C(=O)c3n[nH]c(C)c3C2c2ccc(OC)cc2OC)cc1` (centres undefined), the outcome was inactive. As for `CCC1SC2=NC(C)=C(C(=O)OC)C(c3ccc(C(=O)OC)cc3)N2C1=O` (centres undefined), the entry is “inactive”; as for `CC1=NN(C(=O)c2csc(C)c2)C(O)(C(F)(F)F)C1` (centres undefined), “inactive”.

For `CCCC(=O)Nc1cccc(-c2nc3ccccc3o2)c1`, the compound was classed as inactive. Then `Brc1ccccc1Cn1c(-c2cncs2)nc2ccccc21`, with “inactive”; and `O=C(CNS(=O)(=O)c1ccc2ccccc2c1)Nc1ccc(F)c(F)c1F`, with “inactive”; and `CC(C)(C)CN1CCNC(=O)C1CC(=O)NCCc1ccccc1C(F)(F)F` (centres undefined), with “inactive”. As for `COc1cccc(CN2CCNC(=O)C2CC(=O)NCCn2nc(C)cc2C)c1OC` (centres undefined), the entry is “inactive”; as for `O=C(CSc1ccccc1)N1CCN(c2ccccc2)CC1`, “inactive”; as for `Cc1nc2nc(C)c(CCC(=O)N3CCN(c4ccccc4)CC3)c(C)n2n1`, “inactive”. As for `Cc1nc2scc(-c3ccccc3)c2c(=O)n1/N=C/c1ccco1`, the entry is “inactive”; as for `COc1cccc(/C=N/n2c(-c3cc(C)[nH]n3)n[nH]c2=S)c1`, “inactive”. For the compound `C(=N\Nc1nncn1/N=C/c1ccco1)/c1ccco1`, the outcome was inactive. For the compound `Cn1ccnc1SCC(=O)c1ccc(Br)cc1`, the compound was classed as inactive.

Consider `CCO[C@H]1OC(C(=O)NCc2ccccc2)=C[C@@H](c2coc3ccccc3c2=O)[C@@H]1CCCO`, for which the compound was called inactive. For `C/C(N)=C(/C#N)C(=O)COC(=O)CCSc1ccccc1`, the compound was called inactive.
